Structures are written as SMILES. Activity calls are given as the source filed them.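 The calls were made as follows, unless noted: active = z-score of at least 1.8 in each of two replicates, scored against plate mean and spread of sample wells; inactive = the rest.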

The nature of assay [1]: survival rescue of mitochondrial mutant cells in low glucose, primary screen, MELAS cybrids, Rieske KO mouse fibroblasts, CellTiter-Glo (AID 1508586;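 active = mean z-score across replicates of 1.96 or higher in either the MELAS or the Rieske mutant cell line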;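 also: test concentration not given here; z relative to plate mean and SD of compound and empty wells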).
Assay [2] can be described thus: viability rescue of complex I mutant cybrids, primary screen, cell-based, galactose medium, ATP luminescence (AID 1645843).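 Also: positive z means more ATP and so rescue of galactose-driven cybrid death.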 The following applies: complex I mutant cybrid cells, 72 h, stronger effect = higher value.
Where [3] appears, read: MELAS cybrid survival, CellTiter-Glo 48 h, stronger effect = higher value.
Where [4] appears, read: Rieske KO mouse fibroblast survival, CellTiter-Glo 72 h.

As to `CCn1c(C(=O)OC)c(NC(C)=O)c2cc(NCc3ccc(OC)cc3)cnc21`, the z-score in assay [1] (setting [3]) was -0.521 (inactive); in assay [1] (setting [4]) it was -0.331; in assay [2] it was -0.96 (inactive).
For `Cc1ccc(-c2cc(C(=O)NCc3c(C)nn(C)c3C)cc(S(=O)(=O)N3CCOCC3)c2)s1`, the z-score in assay [1] (setting [3]) was -0.303 (inactive); in assay [1] (setting [4]) it was -0.219; in assay [2], 0.42 (inactive).
For `CC(C)[C@@H]1NC(=O)[C@@H]2C[C@H](NC(=O)c3cccc(Cl)c3)CN2C1=O`, the z-score in assay [1] (setting [3]) is 9 (active); in assay [1] (setting [4]) it was -0.848; in assay [2], -0.675 (inactive).
The corresponding values for `O=C(NCCn1cncn1)c1cc(-c2ccccc2)cc(S(=O)(=O)N2CCSCC2)c1` are -0.182 (inactive), 0.272 and 1.56 (inactive).
For `Cc1nc2sccn2c1CN1CCC2(CC1)C(=O)N(CC(C)C)C(=O)N2CCc1ccccc1`, in that order: -0.397 (inactive), -0.675 and 0.34 (inactive).
For `CNS(=O)(=O)c1cc(NCc2cnc(C)[nH]2)cc(C(=O)Nc2ccc3c(c2)CCC3)c1`, in that order: -0.00503 (inactive), -0.751 and 0.02 (inactive).
On to `CC(=O)c1cccc(-c2cc3c(n(CC=C(C)C)c2=O)CCN(Cc2cnc(N(C)C)s2)C3)c1`, for which the z-score in assay [1] (setting [3]) was -0.385 (inactive); in assay [1] (setting [4]), 0.11; in assay [2] it was 0.475 (inactive).
The corresponding values for `Cc1ccc(S(=O)(=O)N2CCN3C(=O)[C@H](Cc4ccc(Cl)cc4)NC(=O)[C@H]3C2)cc1` are 1.43 (inactive), -0.392 and -0.845 (inactive).
For `CCOC(=O)c1nn(Cc2ccc(OC)cc2)c2c1CN(C(=O)CSc1ncccn1)CC2`, in that order: -0.668 (inactive), -0.456 and 0.665 (inactive).
The corresponding values for `CC(C)CNC(=O)[C@H]1CNC[C@@H](CN2CCOCC2)C1` are 0.0168 (inactive), 0.121 and -0.045 (inactive).
Consider `CCOC(=O)N1CCC(N2CCc3c(cc(-c4cccc(OC)c4OC)c(=O)n3CC3CC3)C2)CC1`, for which the z-score in assay [1] (setting [3]) was -0.362 (inactive); in assay [1] (setting [4]), -0.0606; in assay [2], -0.36 (inactive).
The corresponding values for `Cc1ccc(-c2cc(C(=O)NCC3CC3)cc(S(=O)(=O)N3CCOCC3)c2)s1` are -0.142 (inactive), 0.0847 and 0.15 (inactive).
For `CCN(CC)C(=O)c1cc(-c2ccc(C)s2)cc(S(=O)(=O)N2CCOCC2)c1`, in that order: -0.0477 (inactive), 0.74 and -0.44 (inactive).
The corresponding values for `CC(C)N1CCN(C(=O)c2cc(-c3ccccc3)cc(S(=O)(=O)N3CCSCC3)c2)CC1` are -0.246 (inactive), -0.306 and 1.2 (inactive).
Take `Cc1c(CN2CCc3c(c(C(=O)NC4CCCC4)nn3CC(C)C)C2)c(=O)n(-c2ccccc2)n1C`: the z-score in assay [1] (setting [3]) is -0.389 (inactive); in assay [1] (setting [4]), -0.276; in assay [2], 0.17 (inactive).
For `CC(C)CCNc1cc(C(=O)NCCCn2ccnc2)cc(S(=O)(=O)N2CCCC2)c1`, in that order: 0.646 (inactive), -0.386 and -0.97 (inactive).
With `O=c1c(/C=C/c2ccccc2)cc2c(n1Cc1ccccn1)CCN(C1CCOCC1)C2`, the z-score was -0.0238 (inactive) in assay [1] (setting [3]), 0.293 in assay [1] (setting [4]) and 0.925 (inactive) in assay [2].
The corresponding values for `CCc1nc(CNc2cc(C(=O)Nc3ccc4c(c3)CCC4)cc(S(=O)(=O)NC)c2)c(C)[nH]1` are -0.12 (inactive), -0.343 and 0.065 (inactive).
For the compound `CN(C)c1cccc(NC(=O)c2cc(NCc3cnn(C)c3)cc(S(=O)(=O)N3CCCC3)c2)c1`, the figures for the z-score in assay [1] (setting [3]), in assay [1] (setting [4]) and in assay [2] were -0.28 (inactive), -0.862 and 0.265 (inactive), respectively.
As to `O=C(NCCN1CCOCC1)c1cc(-c2ccccc2)cc(S(=O)(=O)N2CCSCC2)c1`, the z-score in assay [1] (setting [3]) is -0.0926 (inactive); in assay [1] (setting [4]), -0.421; in assay [2], 1.53 (inactive).
For `COc1ccc(CN2CC(OCc3cccnc3)CN(C(=O)C3=NN(C)C(=O)CC3)CC2=O)cc1` (stereo not drawn), in that order: -0.43 (inactive), -0.34 and 1.23 (inactive).
For `COc1ccccc1C(=O)N1CCN2C(=O)[C@@H]3CSCN3C(=O)[C@H]2C1`, in that order: -0.216 (inactive), 0.475 and -0.395 (inactive).
With `COc1cccc(C(=O)N2CCN3C(=O)[C@H](C(C)C)NC(=O)[C@H]3C2)c1`, the figures for the z-score in assay [1] (setting [3]), in assay [1] (setting [4]) and in assay [2] were -0.0303 (inactive), -0.513 and 0.605 (inactive), respectively.
For `COc1cccc2ccc(CN3CCC4(CC3)C(=O)N(CCc3ccccc3)C(=O)N4C)nc12`, in that order: -0.413 (inactive), 1.51 and 0.055 (inactive).
The corresponding values for `CCCc1c(C(=O)N[C@H]2C[C@H]3C(=O)N[C@H](Cc4ccc(O)cc4)C(=O)N3C2)cnn1-c1ccccc1` are -0.275 (inactive), -0.357 and -1.02 (inactive).
The corresponding values for `COC(=O)c1c(NC(C)=O)c2cc(NCc3sccc3C)cnc2n1CC1CCCO1` (stereo not drawn) are 0.213 (inactive), 0.989 and -0.82 (inactive).

The record behind these values is PubChem BioAssay.
